Among the data in PubChem BioAssay (NCATS) are Potency values, retold here.

Results filed as inconclusive are left out. Entries that show only a call come without a potency. Calls of active or inactive are those of the source. The call rests on the fitted dose curve; in most records, active means well fitted inhibition curve with a large enough effect; inconclusive means small, poorly fitted or top-dose-only effect; inactive means flat fitted curve, though single readings scatter.

Chain of Calcium and integrin-binding protein 1 (Homo sapiens) (Q99828 whole entry, looked up): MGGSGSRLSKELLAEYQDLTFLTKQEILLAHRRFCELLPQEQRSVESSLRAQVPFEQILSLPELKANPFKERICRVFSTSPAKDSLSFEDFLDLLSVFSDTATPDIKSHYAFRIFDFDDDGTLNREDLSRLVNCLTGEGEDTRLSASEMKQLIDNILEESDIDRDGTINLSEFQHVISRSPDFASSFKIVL

In this test the target is Calcium and integrin-binding protein 1 (Homo sapiens) (UniProt Q99828). The test is described as follows: Primary qHTS for Identification of Calcium Integrin Binding Protein 1 (CIB1) Competitor (AID 1508620).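 Further: GST tagged CIB1 binding a fluorescein labelled alphaIIb integrin peptide tracer; top concentration of the series differs between compounds.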 Particulars: CIB1-GST / FITC-alphaIIb peptide fluorescence polarization; series mostly up to 114 µM. In a few lines:
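Fluorescence polarization competition: CIB1-GST (1 uM final) preincubated with compound 15 min at room temperature, then FITC-labeled alphaIIb peptide (100 nM final) added for another 15 min. Polarization read at Ex 480/Em 540.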
(In qHTS, concentration-response curves come from the screen itself.)
With `O=C(Nc1ccc(F)c(C(F)(F)F)c1)Nc1nnc(-c2cccnc2)s1`, the Potency result was “inactive”. For the compound `COc1ccc(-c2csc(N3CCC(C(N)=O)CC3)n2)cc1OC`, the Potency entry is “inactive”. For the compound `Cc1cccc(-n2cnc3cc(C(=O)N4CCC(Cc5ccccc5)CC4)ccc32)c1`, the Potency entry was “inactive”. As for `S=P(c1ccccc1)(c1ccccc1)c1c[n+](C/C=C/c2ccccc2)c2ccccn12`, the Potency entry was “inactive”. For `COc1ccc(OC)c(C2=Nn3c(nnc3-c3ccccc3O)SC2)c1`, the Potency entry is “inactive”. The value for `COc1ccc2oc(NC3=NC(c4[nH]ncc4Cl)C4=C(CCCC4=O)N3)nc2c1` (centres undefined) was “inactive”. Turning to `NC(=O)c1ccc(-c2noc(-c3ccccc3F)n2)cc1`, the Potency entry was “inactive”. Consider `Cc1cc2c(s1)c1cnn(Cc3ccc(C)c(F)c3F)c(=O)c1n2C`, for which the Potency result is “inactive”. The value for `O=C(NCCCCc1ccccc1)C1CCN(c2nc(-c3ccc(Br)cc3)cs2)CC1` was “inactive”; that for `Cc1cccc(-n2cnc3cc(C(=O)N4CC(C)CC(C)C4)ccc32)c1` (centres undefined) was “inactive”. `c1ccc(CNc2ccc(N3CCOCC3)cc2)cc1`: the Potency result was “inactive”.

As to `Cc1cnc(-c2ccccc2C2COC2)nc1NCc1ccc(-n2ccnn2)cc1`, the Potency result is “inactive”. Regarding `O=C(Nc1ccc(-c2nc3ccccc3[nH]2)cc1)c1ccc2sccc2c1`, the Potency entry was “inactive”. For the compound `CC(=O)Nc1sc2c(c1-c1cncnc1)CCNC2`, the Potency entry was “inactive”. The result for `COc1cccc(CNc2ccc(S(=O)(=O)Nc3ncc(C)s3)cc2)c1O` reads “inactive”; that for `N#Cc1ccc(CNc2nc(-c3ccccc3C(F)(F)F)nc3ccccc23)cc1`, “inactive”. Regarding `COc1ccc(C2Nc3ccccc3C(=O)N2Cc2ccccc2)cc1COc1ccc(F)cc1` (centres undefined), the Potency result was “inactive”. Turning to `CN(C)c1ccc(-c2cc(O)c3ncccc3c2)cc1`, the Potency entry is “inactive”.

In the case of `Cc1ccc(-c2csc3ncnc(Sc4nnnn4C)c23)cc1`, the Potency result is “inactive”. Take `Cc1ccc(OC2=NS(=O)(=O)c3ccccc32)cc1`: the Potency entry is “inactive”. Regarding `COc1ccc(OC)c(-c2nnc(NC(=O)Nc3ccc4ccccc4c3)s2)c1`, the Potency result was “inactive”. As to `O=C1Cc2cc(S(=O)(=O)N3CCN(c4ccc(O)cc4)CC3)ccc2N1`, the Potency entry was “inactive”. In the case of `O=C(Nc1ccc(F)c(C(F)(F)F)c1)Nc1ccc(-c2ccncc2)s1`, the Potency result was “inactive”. For `Cc1ccc(-c2nc3ccccc3s2)cc1NC(=O)c1ccc(-c2cccc(Cl)c2)o1`, the Potency result is “inactive”. As for `CCOC(=O)c1cccc(-n2cccc2/C=C2\NC(=O)N(CC(=O)O)C2=O)c1`, the Potency entry was “inactive”. For `O=C(Nc1ccc(-n2cncn2)c(F)c1)Nc1nnc(-c2ccncc2)s1`, the Potency entry is “inactive”. As to `O=S(=O)(Nc1ccccc1F)c1ccc(O)c2ncccc12`, the Potency result was “inactive”. Turning to `O=C(COC(=O)CNC(=O)c1ccccc1)Nc1ccccc1Cl`, the Potency result is “inactive”.

As to `COc1ccc(S(=O)(=O)N2CCN(S(=O)(=O)c3ccc4c(c3)OCCO4)CC2)cc1`, the Potency result was “inactive”. The result for `O=S(=O)(Nc1nccs1)c1ccc(NCc2cccc(O)c2)cc1` reads “inactive”; that for `CC(=O)Nc1cccc(S(=O)(=O)N2CCCN(S(=O)(=O)c3ccc4c(c3)OCCO4)CC2)c1`, “inactive”; that for `COc1cccc(C2c3c(ncn(-c4ccc(NC(C)=O)cc4)c3=N)Oc3ccc4ccccc4c32)c1` (centres undefined), “inactive”. As for `Fc1cnc(-c2ccccc2C(F)F)nc1NCc1ccc(-c2ccn[nH]2)cc1`, the Potency entry was “inactive”.

In the case of `Cc1cc(C)nc(NC(=S)N2CCN(c3cc(Br)cc(C(F)(F)F)c3)CC2)c1`, the Potency result is “inactive”. Regarding `O=C1N/C(=C\c2ccco2)C(=O)N1Cc1ccccc1`, the Potency result is “inactive”. `CC(C)(C)OC(=O)N1CCN(c2ccc(NCc3cnc(-c4ccc(C#N)cc4)s3)cc2)CC1`: the Potency result was “inactive”. For the compound `O=c1c2ccccc2nc2sc(NCc3ccc(Sc4ccccc4)cc3)nn12`, the Potency result was “inactive”.

With `Cn1cncc1CNc1ncnc2ccc(-c3ccc4c(c3)OCO4)cc12`, the Potency entry was “inactive”.

As for `O=C(Cn1nc(-c2ccc(OC(F)(F)F)cc2)ccc1=O)NCCc1ccccc1`, the Potency entry was “inactive”.
